Results with a measured potency or affinity are listed apart.
Tests used:
Klebsiella pneumoniae = conditions: Concentration 32 ug.mL-1;; ASSAY_TEST Inhibition of Bacterial Growth; detection method Absorption (OD600); MEDIA CAMHB; plate type 384well; NBS; CORNING #3640; time 18 hr
Candida albicans = conditions: Concentration 32 ug.mL-1; ASSAY_TEST Inhibition of Fungal Growth; detection method Absorption (OD530)
Cryptococcus neoformans = conditions: Concentration 32 ug.mL-1; ASSAY_TEST Inhibition of Fungal Growth; detection method Resazurin; Absorption (OD600-OD570); plate type 384well; NBS; CORNING #3640

Structure (SMILES) | Inhibition (Klebsiella pneumoniae) [%] | Inhibition (Candida albicans) [%] | Inhibition (Cryptococcus neoformans) [%]
CCCNC(=O)CSc1nnc2c(=O)n(-c3ccc(F)cc3)ccn12 | 12.9 | 2.11 | -15.58
COc1ccc(-c2cc3c4nnc(SCC(=O)Nc5cccc(C)c5C)n4ccn3n2)cc1 | 2.16 | 3.48 | -22.8
COc1cccc(-n2ccn3c(SCc4ccc(Cl)cc4)nnc3c2=O)c1 | 9.45 | 2.03 | -6.31
Cc1ccc(NC(=O)Cn2nc3c(N4CCOCC4)nccn3c2=O)cc1Cl | 6.31 | 3.12 | -5.46
CC1CCN(C(=O)Cn2nc3n(Cc4ccco4)c(=O)c4sccc4n3c2=O)CC1 | 6.19 | 0.21 | -13.38
COc1cc(OC)c(NC(=O)Cn2nc3c(N4CCOCC4)nccn3c2=O)cc1Cl | 1.91 | 3.65 | -8.41
CCOC(=O)c1ccccc1NC(=O)Cn1nc2c(Oc3ccccc3)nccn2c1=O | 14.49 | 0.37 | -11.47
CC(C)c1nnc2c(=O)n(CC(=O)Nc3cccc(C#N)c3)c3ccccc3n12 | 14.72 | 2.88 | -33.67
Cc1ccc(CNC(=O)Cn2nc3c(SC4CCCCC4)nccn3c2=O)cc1 | 14.28 | -1.05 | -11.99
Cc1ccc(-c2cc3c4nn(CC(=O)Nc5cc(F)ccc5C)c(=O)n4ccn3n2)cc1C | 2.94 | -1.13 | -10.17
COc1ccccc1-n1ccn2c(SCc3ccccc3F)nnc2c1=O | 11.1 | 2.31 | -5.25

Reference: ChEMBL document CHEMBL4513146, “CO-ADD screening of Karazin Kharkiv National University (Ukraine) compounds”
